# In the supplement of paper PMC11417369:
# Over roughly 25,000 sequences, “ln(normalized median fluorescence intensity)” has its median near 7.1; the highest 2% begin near 10. The list comes from a sample in which the highest values are over-represented; it also holds similar and randomly drawn sequences.
# Tested on: PfSIP2 AP2 domain 1 (GST-tagged)
# Assay: gcPBM binding intensity (ln(normalized median fluorescence intensity)); higher = stronger DNA binding
# Method in brief: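 GST-tagged P. falciparum DNA-binding domains produced in E. coli were incubated for 1 h on an Agilent 4 × 180k array of primer-extended double-stranded 36-bp intergenic genomic probes with negative controls. Binding intensity is the highest Masliner-normalised natural-log median intensity across replicate spots of either probe orientation, with bound protein detected by Alexa488 anti-GST antibody at 488 nm.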
row,Sequence,gcPBM binding intensity (ln)
1,TTTTTTTTTATAAGGTGTACGTAAAATGTGTAGGTC [XGTACX_site3585],8.36
2,TTAAAAATGTGTGTGCGTACATAATATTTCGAAAAA [XGTACX_site8197],7.03
3,TATTAGTCGAATGATGTACACACATACAAAACATTT [CACACA_site9331],6.96
4,ACCTTTAATATATACACACACATAAAAAAAATATAT [CACACA_site1843],7.83
5,TAATATATTAAAAATAGTACATAAGAAAAATAAGTA [XGTACX_site7957],7.11
6,AGGATTATATATTAATGTACCCGCGTTAATTTTTTT [XGTACX_site2878],6.82
7,ATATATATATATATTGTGCACAAAAAAAAATAAGCA,9.29
8,TAAATATATATATATAGTACAATATAATTATGATAT [XGTACX_site258],7.24
9,AAAAATAAGATATATACACACATATAAATATAAATA [CACACA_site7396],6.82
10,TAAATTGGTGCAAAGTGTACATATATATCTTTCCTA [XGTACX_site5458],11.4
11,ATATATATATAGTGCACACTTAAGAATATAAAGAGG [CACACA_site1151],10.1
12,TAATATGAAATGTGTACACACGCACCCACAAAAAAA [CACACA_site8949],10.7
13,TAATAATTAATTAATATAATATTTTTTCATAATTAT [XGTACX_negctrl_site602],6.82
14,AAATAATATTGAAAAGTGCATATTTTTGTTGATATA,8.42
15,ATATATCATATTATAGTGCATTTATAATAATATTAT,9.33
16,AATAATAATAGAAACACACACACATTTTTAAGAATA [CACACA_site6692],6.74
17,AAACAGAAGACATATACACACATACAAAAAAGTGCA [CACACA_site4699],7.62
18,TTTATATATTATTAATGTACAAAATTTTTATTGCAT [XGTACX_site3329],6.96
19,TCTGTATATTTCGCGCGTACGAACAAATTGATAATT [XGTACX_site7965],7.11
20,TTATAAAAGACAAAAGTGCATATATACATATGTATA,8.27
21,ATACAGTTGCATATGGTGCACGAATAATACACCTAT,11.3
22,ATAAACATATAAAAAGTGCATATTCATATATCTACT,8.7
23,ATATATATATAATAAGTGCAAAAAAAAGAAAAAAAT,8.48
24,TAAAAAATTATTAAACGTACGAGACTTTTTATCAGT [XGTACX_site2219],7.05

row,Sequence,gcPBM binding intensity (ln)
1,AAACTCAACTTATATACACACAATCTTTTTTTTTTA [CACACA_site29],6.8
2,CACCCTTTGTTTTAGAGTACATATGTATATACGTAA [XGTACX_site7964],7.53
3,AACTGTACAATTTTTGTGCACAATAATTATTAATAT [GTGCAC_site9462],8.74
4,ACATTATGTCATAAATGTACACATACATATACATAC [XGTACX_site8998],7.11
5,TGCCCTTTGGTTATAACACACATGCACACGTAAATA [CACACA_site7750],7.71
6,ATTTATTTTAAATAAGTGCAAAATGGTTATAAATAA,8.23
7,ATACTATTTAAATGGGTGCTAAAAATAACAAAAATT,8.88
8,TTTTATTCCTTCTTTGCACACGTTTAAAAATATATA [CACACA_site2899],8.04
9,TTTTTTTTTTGATGTTGTACATATATATTATATATA [XGTACX_site6377],7.17
10,CTTTTAAATTATTTTTGTACATAATTATATATATAT [XGTACX_site4128],8.44
11,TAATGGATTATACGTGCACACATATATACAAATAAA [CACACA_site8116],10.5
12,TATATATATTAGTGTGCACACTTTTTATTTTTATCC [CACACA_site8506],8.6
13,GAAAGAATAAAATAAACATGCAAATAAAACATAAAA [TGCATGCA_site471],7.2
14,ACATAAAATTGTTAAAAAATTGTATAAATAATACAT [XGTACX_negctrl_site557],6.81
15,AAGAAAATATAAAATGCACACTATAAATTGTATATA [CACACA_site7928],7.84
16,CTAAAAATCTTTTGTTGTACTTTTAGATAATCAGGA [XGTACX_site3968],7.06
17,TTTGAATCCTTATATACACACATTATGTAATATTAT [CACACA_site561],7.1
18,ATTTATATTAAAAGTGTGCACTTTTTTTTTTTTTTT,10.1
19,CACATAAAATAAGGTGCATGCAAACGAGAAAATAAA [TGCATGCA_site75],11
20,ATATTTAACAGGTTAAAAATATAAACAAATAAATAA [CACACA_negctrl_site907],6.85
21,AAAATTTCTTTTTTTTGTACATATATAATAATATAT [XGTACX_site7107],6.92
22,AGAATATCAAAATAAAGTACATTTATTATATATATG [XGTACX_site7100],7.15
23,TGATTCTAACTTATGGTGCAACATTATGGACACCGT,10.7
24,TCAAAAGAATAATTGGTGCAAATTATATAATATAAT [GTGCAC_site9804],10.2

row,Sequence,gcPBM binding intensity (ln)
1,CATATAATTTTATGGGTGCATTTTTTTGTAAGACCA,11.1
2,TTATATAATCCTTTCAAACACACAAAATATAATTAA [CACACA_site1830],6.91
3,TAAAAATATTTTCATTGTACATATATATAAATATAT [XGTACX_site1123],6.97
4,ACTAATAATTTGTCGGTGCATAAAATTATTTTTATT [GTGCAC_site9840],10.7
5,TACATACATATATTATGTACATATTTTATTTTTATT [XGTACX_site1642],7.08
6,ATCACAAAATGGAATGTTCTATGATATATATGTATA [XGTACX_negctrl_site460],7.02
7,AGGTGTATCATAAAATGTACATACATACATACATAA [XGTACX_site4479],7.02
8,TTAATAATTAATTATAGTACACATTTATATTAATAA [XGTACX_site190],7.03
9,TTATTTTATTTTTGTGCACACTGATAAATTGAAAAG [CACACA_site2949],10.2
10,TATACAAGTATATAGGTGCATATATAAGTATATATT [GTGCAC_site9994],10.3
11,TATATATATATATATGTGCACATTTTATTAAAATGT,9.6
12,ATATAAATGATATGTACACACATTTATATATATAAA [CACACA_site3475],7.04
13,ATATATTTTATATAGTGTACTTTAATTTTTTTTTTT [XGTACX_site5550],6.83
14,AAATAATAAAGTATAACACACATATTTATTTATATA [CACACA_site7822],6.73
15,AATAATTCATCATATGCACACACAATACCAAAATGT [CACACA_site7945],8.05
16,AGGATATGCAGACACACACACATATAGATTTATATA [CACACA_site7100],7.08
17,TAATATATTTATAGAGCATGCAACGTAATATTATTA [TGCATGCA_site863],7.12
18,TACACAAATATATATATATATATATATATATATATA [XGTACX_negctrl_site305],9.89
19,TAAAATTTTATAAAGGAACACACATTTTTTTTTTTT [CACACA_site8740],6.87
20,TTATAGCCTGTGAAGAGTACATTTTTATTTTTTATT [XGTACX_site4105],6.85
21,TATATTAACAAAATGGTGCAATAATTTCTATATTAT [GTGCAC_site9857],10.4
22,ATAAATGAACAAGTGGCACACACACCGTATAACTAA [CACACA_site9047],6.91
23,ATATATTTAAAAAAATGTACAAATCATAAATGCAAG [XGTACX_site4230],7.07
24,TATATATATATGTGCACACATATATAATATGTATAA [CACACA_site715],9.37

row,Sequence,gcPBM binding intensity (ln)
1,TTTTTCTCTTTAAGGTGTACAATAATACAGTAACCA [XGTACX_site300],7.44
2,TTAATTAATTTTTCAGTGCAAATAAAAAATATTTAA,7.78
3,TTAAAAGTTATGGATACACACATATAAATATAGATT [CACACA_site7175],6.77
4,ATTTATTTATTTATATGTACATATATATATATATAT [XGTACX_site339],9.54
5,ATATGGTGATATAGGTGTACATTTTGATGCTTATTT [XGTACX_site4283],6.95
6,GCCGCACCCAGATACGCACACAAGAAAAAAATATTC [CACACA_site3456],11.1
7,AAAACCTAAAAGTCTTAAATTTTAAATATACCTACA [GTGCAC_negctrl_site492],6.6
8,TATGTACACCCATATACACACCTCTATAATATATAT [CACACA_site4563],7.29
9,TAATATATAACGTGCACACACACATTTACGTATGAA [CACACA_site1832],9.88
10,TATTTTCTCGTTTGCATGCACCTTATTTTATGTGGT [GTGCAC_site9470],10.8
11,GGAAAAATATAATATGCATGTTATTATTTTTTTATA [TGCATGCA_site836],6.77
12,TACGTTGTATATTTTTGTACATATTGAATTACAAAA [XGTACX_site5906],6.95
13,TTAATCCACAGACACACACACACAAAATAAAATACA [CACACA_site244],7.22
14,TATGTGTGCAAAAACTGTACACATTAAAGGTATATA [XGTACX_site7627],7.54
15,TATTTTATATAAAGGTGTACTTATACAAAAATATAT [XGTACX_site7435],7.22
16,CAGTTGTTAATTTGTGTGCACCAAATATTATACATA,11.2
17,ATTTTTTTGGTAATTTGTACATAATATATACATAAT [XGTACX_site3742],7.21
18,CGGACATACATAGGAACATGCAAAATTTTTTATTTT [TGCATGCA_site575],6.78
19,AACAACAACTAATATGCACACATTTAAAAACAAAAT [CACACA_site2440],7.5
20,AATAAATAGATATATACACACATATATGTGTACATA [CACACA_site7476],7.06
21,TTTTATAAATACACACGTACGTGTGCATAACGTTTT [XGTACX_site3199],7.21
